Screens from PubChem BioAssay.
The list is not random: actives were taken first. Their share in the collection is about 6%.
D3 ag = qHTS of D3 Dopamine Receptor Agonist: qHTS | actives 0.58% (n = 410,000) | max activation, % | AID 652048, 2013 | D3R DiscoveRx beta-arrestin cells, luminescence, 90 min; in the data active = max activation above about 30%; also: 0% is about no effect
Target sequence (P35462 whole entry, looked up): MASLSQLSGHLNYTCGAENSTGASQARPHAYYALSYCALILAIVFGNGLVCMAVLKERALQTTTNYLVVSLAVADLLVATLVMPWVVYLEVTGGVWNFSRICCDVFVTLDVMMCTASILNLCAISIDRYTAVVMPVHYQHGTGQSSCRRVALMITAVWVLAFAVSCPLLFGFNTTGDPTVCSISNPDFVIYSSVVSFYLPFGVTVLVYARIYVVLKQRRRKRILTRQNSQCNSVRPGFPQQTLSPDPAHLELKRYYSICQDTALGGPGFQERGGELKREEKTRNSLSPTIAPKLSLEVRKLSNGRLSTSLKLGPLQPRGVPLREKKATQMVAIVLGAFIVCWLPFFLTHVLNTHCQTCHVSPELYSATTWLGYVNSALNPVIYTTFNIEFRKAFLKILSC
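Cells at 1500/well, incubated overnight, then treated with pinned compounds (dopamine as control) for 90 min at 37 degrees C. DiscoveRx reagent added for 30 - 60 minutes at room temperature; luminescence read.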
D3 antag = qHTS of D3 Dopamine Receptor Antagonist: qHTS. D(3) dopamine receptor (Homo sapiens), P35462. D3R cells, DiscoveRx beta-arrestin luminescence, antagonist mode; hits give low values. max response, negative = inhibition, %. actives 2.5% (n = 360,000). AID 652054, 2013; in the data active = max response below about -50%; inconclusive = no clear call, values can overlap the other calls; also: % is scaled to controls: 0 for no effect and ±100 for the full control effect
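Cells plated overnight at 1500 cells/well, then exposed to library compounds with dopamine controls for 90 minutes at 37 degrees C. DiscoveRx reagent added for 30–60 minutes at room temperature; luminescence read, quantitative HTS format.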
D1 ag = Allosteric Agonists of the Human D1 Dopamine Receptor: qHTS | D(1A) dopamine receptor (Homo sapiens), P21728 | HEK293 T-REx D1 cells, calcium flux, agonist mode | activation, % at 2 µM | actives 1% (n = 360,000) | AID 504660, 2011; in the data active = activation above about 30%; also: 0% is about no effect
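Agonism was scored from calcium flux recorded over 180 s (1 read/s) after pintool compound addition, following a 10-cycle baseline. Cells were inducible force-coupled HEK293 TREx D1, plated overnight at 30 C and loaded with no-wash calcium dye.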
D1 PAM = Potentiators of Human D1 Dopamine Receptor: qHTS; D(1A) dopamine receptor (Homo sapiens), P21728; HEK293 TREx D1 cells, calcium flux, dopamine EC20 potentiation; potentiation, % at 10 µM; actives 0.036% (n = 360,000); AID 504651, 2011; in the data active = potentiation above about 30%; also: 0% is about no effect
D1 antagonist = Antagonist of Human D 1 Dopamine Receptor: qHTS; D(1A) dopamine receptor (Homo sapiens), P21728; activity change, negative = inhibition, % at 10 µM; actives 3.2% (n = 360,000); HEK293 TREx D1 cells, calcium flux, dopamine EC80; hits give low values; in the data active = activity change below about -30%; also: % is scaled to controls: 0 for no effect and ±100 for the full control effect
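Tetracycline-induced HEK293 T-REx cells with force-coupled D1 receptor were loaded with a no-wash calcium dye. Compound was added after a 10 s baseline and read kinetically for 180 s; EC80 dopamine was then added and calcium flux followed another 180 s.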
* = called active by the depositor; u = inconclusive; x = no result shown.

SMILES | D3 ag | D3 antag | D1 ag | D1 PAM | D1 antagonist
CCOC(=O)[C@H]1[C@H]2COc3ccc(C)cc3[C@@H]2N2C(=O)c3cc(OC)c(OC)cc3NC(=O)[C@@]12C | -17 | -60* | 3 | 4 | 4
NCC[C@H](O)C(=O)N[C@@H]1C[C@H](N)[C@@H](O[C@H]2O[C@H](CN)CC[C@H]2N)[C@H](O)[C@H]1O[C@H]1O[C@H](CO)[C@@H](O)[C@H](N)[C@H]1O | -7 | x | x | x | x
CCCc1cc(=O)[nH]c(SCc2nc(-c3ccc(C)cc3)no2)n1 | -8 | x | 1 | -3 | 8
Cc1ccc(C)c(/C=C/C(=O)c2ccccc(=O)c2O)c1 | -19 | -51* | 4 | 1 | 3
CC(=O)c1ccc(OCc2cc(C(=O)N3CCCCC3c3cccnc3)no2)cc1 (centres undefined) | 2 | -4 | 20 | -6 | -33*
COc1ccccc1C(=O)NCCN1CCN(c2ccccc2)CC1 | 42* | 0 | 6 | -3 | -8
CCCCCCNS(=O)(=O)c1ccc(OC)c(OC)c1 | 32* | 17 | 2 | 3 | -8
Cc1noc(C)c1COc1ccccc1C(=O)N(C)Cc1ccc(C(C)(C)C)cc1 | -2 | 0 | 13 | -11 | -36*
Cc1cccc(CNC(=O)CCCN2C(=O)COc3ccc(C)cc32)c1 | -7 | x | 7 | -3 | -4
COCCNC(=O)CCn1c(=O)c2cc(OC)c(OC)cc2n(CC(=O)Nc2ccc(Cl)cc2F)c1=O | 9 | x | 0 | 1 | -12
CCOc1ccccc1N(CC)C(=O)c1noc2c1COc1ccc(C)cc1-2 | 3 | x | -1 | 1 | 10
CC1CCN(CCCNC(=O)c2cc3c(s2)-c2ccccc2OC3)CC1 | -13 | -83* | 16 | -22 | -19
CN1CCC(N(C)C(=S)Nc2ccc(SC(F)F)cc2)CC1 | -4 | 17 | 12 | -2 | -34*
Cc1ccc(-c2cnn3c(N4CCOCC4)cc(C)nc23)cc1 | -4 | -2 | 1 | -10 | -8
Cc1nn(C(=O)/C(C#N)=C/N(C)C)c(C)c1C | -10 | -23 | 2 | 9 | -9
C=CS(=O)(=O)N(Cc1ccccc1Br)[C@H](CO)CC(C)C | 0 | -81* | x | x | x
CC(NC(=O)CSc1nc(-c2ccccc2F)nc2cc(=O)[nH]n12)c1nc2ccccc2n1C (centres undefined) | 7 | x | 4 | 3 | -14
O=C(NCc1nc2ccccc2n1Cc1ccccc1Cl)c1ccccc1 | -21 | x | -2 | -2 | 0
CNc1nc(-c2ccc([N+](=O)[O-])cc2)cs1 | -13 | 18 | 2 | -7 | -5
COc1cc(Br)c(C(=O)c2nccc3cc(OC)c(OC)cc23)cc1OC | -3 | 3 | 1 | -6 | -31*
CC(C)CN1C(=O)c2ccc(C(=O)Nc3ccc(O)cc3C(=O)O)cc2C1=O | 20 | 98 | 3 | -9 | -76*
Cc1ccc(C(NC(=O)/C=C\c2ccc3c(c2)OCO3)C(=O)Nc2ccc3c(c2)OCO3)cc1 (centres undefined) | -28 | -88* | 8 | -1 | -4
CCOC(=O)c1c(-c2cccs2)csc1NC(=O)CC(C)C | -2 | -1 | 4 | 4 | 3
Cc1ccccc1N=C1NC(=O)C(CO)(CO)S1 | 3 | 4 | 2 | -4 | -36*
CCCCCCOc1ccc(N2C(=O)CC(N3CCN(C(=O)c4ccco4)CC3)C2=O)cc1 (centres undefined) | 0 | -6 | 19 | -4 | -41*
SMILES | D3 ag | D3 antag | D1 ag | D1 PAM | D1 antagonist
CCOc1ccc(C(=O)C(CCC(CN(C)C)C(=O)c2ccc(OCC)cc2)CN(C)C)cc1 (centres undefined) | -13 | -85* | 36* | -10 | 13
CCNC(=O)C1(C)CCCN(Cc2ccc(-c3ccccc3)o2)C1 (centres undefined) | -18 | u | x | x | x
CNc1snc(C)c1C(=O)OC(C)C(=O)Nc1ccccc1 (centres undefined) | 0 | 6 | 9 | -6 | -32*
Cc1cccc(NC(=S)N/N=C2\CC(C)(C)Oc3ccc(O)cc32)c1 | -1 | -27 | 2 | -2 | -5
CC(=O)c1ccc(NS(=O)(=O)c2ccc(CC(C)C)cc2)cc1 | -10 | u | 40* | -17 | 1
CCOc1ccc(C(=O)c2cn(Cc3ccccc3)c3c(F)cc(F)cc3c2=O)cc1 | -3 | x | 6 | -2 | -28
CC#CC[N+](C)(C)CCCCCCCCCCCC | -4 | 4 | 34* | 3 | 6
COc1ccc(/C=C2\SC(=O)NC2=S)cc1OC | 13 | 81 | 32* | 5 | 2
COc1cccc(NC(=O)C2=C(C)C(=O)OC23CCN(C(C)=O)CC3)c1 | -4 | x | -1 | 1 | 1
COc1cccc(CC2CC(=O)N(CCc3ccc4c(c3)OCO4)C2=O)c1 (centres undefined) | -3 | 1 | 34* | -5 | -22
O=C(N/N=C/c1ccccn1)c1cc(-c2ccc(Cl)cc2)nc2ccccc12 | -26 | -67* | 1 | 4 | 5
Cc1sc2nc(C3CC3)nc(SCC(=O)N3CCc4ccccc4C3)c2c1C | 46* | 50 | -1 | 2 | 19
O=S(=O)(c1ccccc1)N(CC(O)COc1ccccc1)c1ccccc1 (centres undefined) | 11 | 8 | 3 | -9 | -31*
O=C(Nc1cccc(Cl)c1)Nc1csc([N+](=O)[O-])c1 | 20 | -29 | 27 | -4 | -47*
O=c1ccn([C@@H]2O[C@H](CNS(=O)(=O)C3CC3)[C@@H](O)[C@H]2O)c(=O)[nH]1 | -2 | 0 | x | x | x
COC(=O)N1C(=O)[C@](c2ccsc2)(C(C)C)N1C(=O)OC | -23 | u | 2 | -8 | -67*
CCc1ccc(-n2c(=O)c3cccnc3n2CC(=O)Nc2cc(F)ccc2F)cc1 | 1 | x | 9 | -4 | -4
CCC(=O)N(CCCN(C)C)c1nc(-c2cc(OC)ccc2OC)cs1 | -7 | u | 8 | -1 | 8
Cc1cc(C)c(C#N)c(SCCN2CCOCC2)n1 | 2 | 9 | 0 | -3 | -31*
CCC(C)NCCOCCOc1ccc(Br)cc1 (centres undefined) | -12 | -17 | 5 | -9 | 4
COc1cc(CCC(=O)OCC(=O)Nc2ccc(F)cc2F)cc(OC)c1OC | 19 | 5 | 16 | -2 | -48*
Clc1ccc(CNCCC2=CCCCC2)cc1 | -53 | -71* | 3 | 4 | 2
CCn1nc(C)cc1C(=O)N1CCCC(C(=O)c2ccc3ccccc3c2)C1 (centres undefined) | 10 | u | 0 | -1 | -5
